Measured values reported in PubChem BioAssay (NCATS).
Records with an inconclusive call do not appear. Active and inactive are the calls of the source. Unless noted, calls follow the shape of the dose curve; as a rule, active = well fitted inhibition curve with a large enough effect; inconclusive = small, poorly fitted or top-dose-only effect; inactive = flat fitted curve, though single readings scatter.

Key:
[1] = target: Dual specificity protein kinase CLK4 (Homo sapiens) (UniProt Q9HAZ1); assay: qHTS Assay for Inhibitors of CDC-like Kinase 4 (ADP-Glo Assay) (AID 1771); conditions: recombinant CLK4, ADP-Glo luminescence; series mostly up to 80 µM; also: nearly all actives have a fitted effect of over 70% in size; also: potency is read from the fitted curve at half-maximal effect
Dual specificity protein kinase CLK4 (Homo sapiens), sequence (Q9HAZ1 whole entry, looked up): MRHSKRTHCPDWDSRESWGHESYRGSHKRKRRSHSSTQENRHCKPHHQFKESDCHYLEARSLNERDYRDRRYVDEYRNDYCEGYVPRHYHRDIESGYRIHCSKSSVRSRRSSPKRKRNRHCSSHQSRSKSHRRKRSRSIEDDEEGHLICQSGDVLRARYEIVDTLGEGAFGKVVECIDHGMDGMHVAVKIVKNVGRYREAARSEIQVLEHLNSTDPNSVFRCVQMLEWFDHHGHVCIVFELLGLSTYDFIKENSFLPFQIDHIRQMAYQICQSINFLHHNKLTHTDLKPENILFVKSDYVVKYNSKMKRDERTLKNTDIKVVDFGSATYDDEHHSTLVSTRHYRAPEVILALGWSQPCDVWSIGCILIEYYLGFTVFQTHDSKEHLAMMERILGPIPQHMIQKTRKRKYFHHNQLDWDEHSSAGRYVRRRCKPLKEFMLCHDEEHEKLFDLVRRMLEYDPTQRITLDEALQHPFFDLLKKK
How it was run: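 ADP production was read by ADP-Glo luminescence after residual ATP depletion, following 1 h room-temperature reaction of 25 nM Clk4, 1 uM ATP and 100 uM RS peptide with MgCl2, EGTA, DTT and Triton X-100.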

[2] = qHTS profiling of the MIPE4 collection as inhibitors of Plasmodium falciparum (3D7) proliferation (AID 743344; call rule not given here;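 also: scaled between DMSO vehicle wells and 0.29 µM artemisinin as full inhibition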); conditions: P. falciparum 3D7 in erythrocytes, SYBR Green DNA fluorescence, 72 h; at 5.51 µM (top of the series) unless noted
How it was run: (§1)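 Parasite DNA was quantified by SYBR Green I fluorescence (ex 485, em 535 nm) after overnight lysis in saponin/Triton buffer at room temperature. Cultures at 0.3% parasitemia and 2.5% hematocrit were first exposed to compound for 72 h at 37 C; signals were normalised to artemisinin (0.29 uM) and vehicle wells.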

[3] = qHTS profiling of the MIPE4 collection as inhibitors of Plasmodium falciparum (DD2) proliferation (AID 743345; call rule not given here); conditions: P. falciparum Dd2 in erythrocytes, SYBR Green DNA, 72 h; at 5.51 µM (top of the series) unless noted
Excerpt: Plasmodium falciparum is a virulent malarial parasite that kills 1-2 million people worldwide each year. Transmitted by mosquitoes, the sporozoite form of the parasite enters the blood stream to infect hepatocytes, where they become merozoites that infect red blood cells (erythrocytes). Within erythrocytes, merozoites begin a […] cycle of growth and division, after which the parasite is released to infect new red blood cells. Gametocytes, which form within erythrocytes as well, circulate in the bloodstream and are ingested by the mosquito, thereby completing the life cycle. To profile malarial isolates for differential chemical responses and to identify inhibitors of malarial growth, an assay that measures P. falciparum growth and replication within erythrocytes was employed. This assay uses a DNA binding fluorescent dye (SYBR Green) to detect parasite DNA following cell lysis. Because mature erythrocytes lack DNA, only Plasmodium-derived DNA is detected.
The SYBR Green viability assay was adapted from a method described previously (Plouffe et al., 2008). For screening 3 ul culture medium was dispensed into 1536 well black clear bottom plates (Aurora Biotechnologies) using a Multidrop Combi (Thermo Fisher Scientific Inc.), 23 nL compounds in DMSO were added by a pin tool (Kalypsys), and 5 ul of erythrocytes infected with P. falciparum (0.3% parasitemia, 2.5% hematocrit final concentration) were added. The plates were incubated at 37 C in a humidified incubator in 5% CO2 for 72 h, and 2 ul lysis buffer (20 mM Tris HCl, 10 mM EDTA, 0.16% saponin, 1.6% triton X, 10X SYBR Green I supplied as 10,000X […] by Invitrogen) was added to each well. […] The following morning, fluorescence intensity at 485(14) nm excitation and 535(25) nm emission wavelengths was measured on an EnVision (Perkin Elmer) plate reader. Plate reads were normalized relative to the control inhibitor (0.29 uM artemisinin) and vehicle (DMSO) wells present on each plate and then corrected by an algorithm using vehicle-only control plates at the beginning and end of the compound plate stack.

[4] = qHTS profiling of the MIPE4 collection as inhibitors of Plasmodium falciparum (DD2) proliferation (Rep 2) (AID 743346; call rule not given here); conditions: P. falciparum Dd2 in erythrocytes, SYBR Green DNA, 72 h; at 5.51 µM (top of the series) unless noted
How it was run: as §1

[5] = qHTS profiling of the MIPE4 collection as inhibitors of Plasmodium falciparum (HB3) proliferation (AID 743347; call rule not given here;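 also: plate controls were DMSO vehicle wells for no effect and artemisinin wells for full effect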); conditions: P. falciparum HB3 in erythrocytes, SYBR Green DNA, 72 h; at 5.51 µM (top of the series) unless noted
How it was run: as §1

[6] = target: Glutathione peroxidase 1 (Homo sapiens) (UniProt P07203); assay: Primary qHTS Assay for Inhibitors of Recombinant Selenoprotein Glutathione Peroxidase 1 (GPX1) (AID 1845191); conditions: recombinant GPX1, GR-coupled NADPH fluorescence, 15 min; series mostly up to 48.8 µM; also: % is scaled to controls: 0 for no effect and ±100 for the full control effect; nearly all actives have a fitted effect of over 65% in size
Glutathione peroxidase 1 (Homo sapiens), sequence (P07203 whole entry, looked up): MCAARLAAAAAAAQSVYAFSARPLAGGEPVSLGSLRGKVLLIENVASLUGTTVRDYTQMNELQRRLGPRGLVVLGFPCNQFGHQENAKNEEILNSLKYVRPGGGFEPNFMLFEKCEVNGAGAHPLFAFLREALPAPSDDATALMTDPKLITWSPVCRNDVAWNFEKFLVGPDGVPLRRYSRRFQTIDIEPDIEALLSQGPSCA
How it was run: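 NADPH consumption tracked by fluorescence at 340/450 nm between t=0 and t=15 min, room temperature. Final mix: 10 nM GPX1, 100 nM glutathione reductase, 1 mM GSH, 0.5 mM NADPH, 0.5 mM cumene hydroperoxide, 0.01% BSA; 30 min compound–enzyme preincubation.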

[7] = target: Phospholipid hydroperoxide glutathione peroxidase GPX4 (Homo sapiens) (UniProt P36969); assay: Primary qHTS Assay for Inhibitors of Recombinant Selenoprotein Glutathione Peroxidase 4 (GPX4) (AID 1845192); conditions: recombinant GPX4, GR-coupled NADPH fluorescence, 15 min; series mostly up to 50 µM; also: nearly all actives have a fitted effect of over 65% in size
Phospholipid hydroperoxide glutathione peroxidase GPX4 (Homo sapiens), sequence (P36969 whole entry, looked up): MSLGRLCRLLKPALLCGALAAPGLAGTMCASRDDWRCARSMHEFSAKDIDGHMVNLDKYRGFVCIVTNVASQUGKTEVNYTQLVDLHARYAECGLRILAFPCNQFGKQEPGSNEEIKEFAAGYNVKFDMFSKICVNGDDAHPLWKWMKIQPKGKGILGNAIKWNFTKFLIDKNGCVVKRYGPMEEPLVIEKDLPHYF
How it was run: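 NADPH consumption followed by fluorescence at 340/450 nm, t=0 and after 15 min at room temperature. Reaction started with cumene hydroperoxide (0.5 mM final) after 30 min compound–GPX4 preincubation; final 200 nM GPX4, 100 nM GR, 1 mM GSH, 0.5 mM NADPH.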

In the case of `COc1ccc(CNc2nc(-c3cccc(NS(C)(=O)=O)c3)nc3ccccc23)c(OC)c1`, the Potency [1] is reported as “inactive”.
With `COc1cccc(-c2ccc3ncnc(N4CCOCC4)c3c2)c1` the Potency [1] was 1.58 µM (active).
In the case of `NC[C@@H]1O[C@H](O[C@H]2[C@H](O)[C@H](O[C@H]3[C@@H](O)[C@H](N)C[C@H](N)[C@H]3O[C@H]3O[C@H](CN)[C@H](O)[C@H](O)[C@H]3N)O[C@@H]2CO)[C@@H](N)[C@@H](O)[C@@H]1O`, the parasite growth, % of DMSO control [2] is reported as 98.8%, the parasite growth remaining, % of DMSO control (lower = more inhibition) [3] is reported as 101% and the parasite growth, % of control (lower = inhibition) [4] is reported as 77.1%. The growth, % of control [5] was 77.3% and the activity, negative = inhibition [6] was -26.7% [at 4.49 µM] (inactive).
For `CCC(=O)O[C@@H]1CC(=O)O[C@H](C)C/C=C/C=C/[C@@H](O)[C@H](C)C[C@H](CC=O)[C@H](OC2O[C@H](C)[C@@H](O[C@H]3C[C@@](C)(O)[C@@H](OC(=O)CC)[C@H](C)O3)[C@H](N(C)C)[C@H]2O)[C@H]1OC` (some centres undefined), the outcome [6] was “inactive” and the outcome [7] was “inactive”.
